Source: paper PMC5540273 (PLoS ONE, 2017)

These compounds were tested on EPHA7. Details: concentration: 1 μM, replicates: in singlicate; n = 1.
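Also: KINOMEscan kinase panel screen.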

Row | SMILES | %Inh [%]
1 | CC(=O)Nc1nc2cnc(Nc3cc(NC(=O)c4cccc(C5(C#N)CC5)c4Cl)ccc3C)nc2s1 | 0
2 | c1ccc(-c2cnc3nccnn23)cc1 [AH20685] | 0
3 | CCn1c(-c2nonc2N)nc2c(C#CC(C)(C)O)nc(OC[C@H](N)c3ccccc3)cc21 [GSK943949] | 0
4 | Cl.Cl.NCC(C(=O)Nc1cc(Br)c(-c2ccnc3[nH]ccc23)s1)c1ccccc1 (stereo not shown) [GSK1269851] | 0
5 | COc1cccc(C2=C(Nc3ccc(Cl)c(C(=O)O)c3)C(=O)NC2=O)c1 [SB-390769] | 0
6 | Cc1cccc(Nc2nc(N[C@H]3CCNC3)ncc2C(N)=O)c1.Cl [GSK2197149] | 10

Each compound was assayed on EPHA8. Details: concentration: 1 μM, replicates: in singlicate; n = 1.

Row | SMILES | %Inh [%]
7 | Cc1ccc(C(=O)Nc2ccc(Nc3ccnc4cc(-c5nccs5)ccc34)cc2O)cc1.Cl [GW494702] | 0
8 | CC(C)c1nc(-c2cccc(NS(=O)(=O)c3c(F)cccc3F)c2F)c(-c2ccnc(Nc3ccc(N4CCOCC4)nc3)n2)s1 [GSK2008607] | 99.4
9 | Cl.c1ccc(-c2ccc3c(Nc4ccc5[nH]ccc5c4)ccnc3c2)nc1 [GW440138] | 25
10 | Nc1ncc(-c2cccnc2)c2scc(-c3ccc4c(c3)CCN4C(=O)Cc3ccccc3)c12 [GSK683281] | 26
11 | COc1cc(Nc2nccc(-c3c(-c4cccc(NC(=O)c5c(F)cccc5F)c4)nn4ccccc34)n2)cc(OC)c1OC [GSK323521] | 20
12 | CCc1ccc(-c2ccc3c(c2)-c2c(cnn2C)S(=O)(=O)N3C)cc1 | 0
13 | COC(=O)Nc1nc2cc(Oc3ccc(NC(=O)Nc4cc(C(F)(F)F)ccc4F)cn3)ccc2[nH]1.Cl.Cl [GW681170] | 98.2
14 | Cc1occc1-c1ncc(OC[C@@H](N)Cc2c[nH]c3ccccc23)cc1-c1ccc2[nH]nc(C)c2c1.O=C(O)C(F)(F)F [GSK682037] | 39
15 | O=C(Nc1cccc(Oc2ccc3nc(NC(=O)C4CC4)cn3n2)c1)c1ccccc1C(F)(F)F | 29
16 | CSc1cccc2c(-c3ccncn3)c(-c3ccc(F)cc3)nn12 [GW514786] | 26
17 | COc1cc(Nc2ncc3c(C)nc(-c4cc5ccccc5[nH]4)n3n2)cc(OC)c1OC [GW869516] | 4
18 | O=C(Nc1cccc(-c2nn3ccccc3c2-c2ccnc(Nc3cccc(C(F)(F)F)c3)n2)c1)c1c(F)cccc1F [GSK292658] | 0
19 | CNC(=O)c1ccccc1Nc1nc(Nc2ccc(N3CCOCC3)cc2)ncc1Cl.Cl [GSK1576028] | 40
20 | Cl.c1ccc(-c2ccc3c(Nc4ccc5[nH]ncc5c4)ccnc3c2)nc1 [GW440137] | 16
21 | Cl.Cl.NCC(NC(=O)c1cc(-c2ccccc2)c(-c2ccnc3[nH]ccc23)s1)c1ccccc1 (stereo not shown) [GSK1321561] | 50
22 | COc1cc2c(cc1OCCN1CCNCC1)ncc1c3ccc(C#N)cc3[nH]c21 | 0
23 | CCn1c(-c2nonc2N)nc2c(C#CC(C)(C)O)ncc(OCCCCN)c21.O=C(O)C(F)(F)F.O=C(O)C(F)(F)F [GSK507274] | 3
24 | COc1cc(Nc2nccc(-c3c(-c4cccc(NC(=O)c5c(F)cccc5F)c4)nn4ncccc34)n2)cc(OC)c1OC [GSK327238] | 56
25 | COc1cc(Nc2nccc(N3CCC(NC(=O)Nc4cccc(C(C)=O)c4)C3)n2)cc(OC)c1OC (stereo not shown) [GSK1379753] | 16

Row | SMILES | %Inh [%]
26 | CN(C)S(=O)(=O)c1cc(-c2ccc3nccc(-c4cccc(S(N)(=O)=O)c4)c3c2)cnc1N [GSK1669921] | 27
27 | COCCOCCOc1cc2ncc3c4ccc(C#N)cc4[nH]c3c2cc1OC | 9
28 | Nc1n[nH]c2cnc(-c3ccccc3)cc12 [SB-642124] | 51
29 | CN1CCN(CCCNc2nccc(-c3c(-c4ccc(F)cc4)nn4cc(C(F)(F)F)ccc34)n2)CC1 [GW621581] | 15
30 | Nc1ncnc2c1nc(-c1ccccc1)n2-c1ccccc1 [SKF-97293] | 7
31 | Cl.NC(=O)c1cccc(Nc2nccc(Nc3ccc(Oc4c(Cl)cccc4Cl)c(Cl)c3)n2)c1 [GW659009] | 6
32 | Cc1ccc(F)c(C(=O)Nc2cccc(-c3nn4ccccc4c3-c3ccnc(Nc4cccc(F)c4)n3)c2)c1F [GSK361061] | 53
33 | COc1cccc(-c2ccc3c(NC(=O)C4CC4)n[nH]c3n2)c1 [SB-710903] | 30
34 | CC(=O)N1CCN(c2ccc(Nc3nccc(-c4sc(C(C)C)nc4-c4cccc(NS(=O)(=O)c5cccc(Cl)c5)c4)n3)cn2)CC1 [GSK1660437] | 29
35 | C[C@@H]1CC[C@@H](C(=O)Nc2ccccc2)CN1c1cc(-c2ccc3c(N)n[nH]c3c2)nc(N)n1 [GSK2286062] | 4
36 | Clc1ccc(-c2nn3ncccc3c2-c2ccnc(Nc3ccc4c(c3)OCCO4)n2)cc1 [GW829116] | 3
37 | Cc1ccc(C(=O)N2CC[C@@H](O)C2)cc1-n1c(C)cc(OCc2ccc(F)cc2F)c(Br)c1=O | 85
38 | CC(=O)Nc1nc2cnc(Nc3cc(NC(=O)c4cccc(C5(C#N)CC5)c4Cl)ccc3C)nc2s1 | 55
39 | c1ccc(-c2cnc3nccnn23)cc1 [AH20685] | 5
40 | CCn1c(-c2nonc2N)nc2c(C#CC(C)(C)O)nc(OC[C@H](N)c3ccccc3)cc21 [GSK943949] | 0
41 | Cl.Cl.NCC(C(=O)Nc1cc(Br)c(-c2ccnc3[nH]ccc23)s1)c1ccccc1 (stereo not shown) [GSK1269851] | 13
42 | COc1cccc(C2=C(Nc3ccc(Cl)c(C(=O)O)c3)C(=O)NC2=O)c1 [SB-390769] | 15
43 | Cc1cccc(Nc2nc(N[C@H]3CCNC3)ncc2C(N)=O)c1.Cl [GSK2197149] | 15
